Structures are written as SMILES. Inconclusive results are not listed.

This experiment in a line: qHTS for identification of novel therapeutic agents for treatment of microphthalmiaassociated transcription factor (MiT) renal cell carcinoma (RCC) (AID 1963991). To be noted: TFE3-RCC viability, CellTiter-Glo, 48 h; measured here: UOK145 Z-AUC; stronger effect = lower value. The method in brief:
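Three TFE3-fusion RCC cell lines (UOK109, UOK124, UOK145), 500 cells/well, were exposed to the 1912-compound MIPE 4.0 library for 48 hours at 37 C. Viability was read by CellTiter-Glo luminescence, normalised to DMSO (100%) and empty wells (0%), with 11-concentration curve fits.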
With `CC(C)[C@]12O[C@@H]1[C@@H]1O[C@]13[C@]1(O[C@H]1C[C@@H]1C4=C(CC[C@@]13C)C(=O)OC4)[C@H]2O`, the z-score was -3.53. As for `CCC(=O)OC1CCC2C3CCC4=CC(=O)CC[C@@]4(C)C3CC[C@]12C` (some centres not stated), the figure is -0.0668. With `CC(=O)OCC1=C(C(=O)O)N2C(=O)[C@@H](N)[C@@H]2SC1`, the z-score turned out to be 1.3. As to `CCOC(=O)c1cncn1[C@H](C)c1ccccc1`, the z-score is 0.512. In the case of `c1cc2c(cc1[C@H]1OC[C@H]3[C@H]1CO[C@H]3c1ccc3c(c1)OCO3)OCO2` it was 0.142. In the case of `C[C@]12COC(=O)C[C@@H]1CC[C@@H]1[C@H]2CC[C@@]2(C)[C@H]1CC[C@]2(C)O` it was 0.397.

On to `C[C@H]([C@H](O)CCC(C)(C)O)[C@H]1CC[C@@]2(O)C3=CC(=O)[C@@H]4C[C@@H](O)[C@@H](O)C[C@]4(C)[C@@H]3CC[C@]12C`, for which the z-score was -2.52. In the case of `C[C@@]12OC(=O)[C@]1([C@@H](O)[C@@H]1C=CCCC1)NC(=O)[C@H]2CCCl` it was -2.86; in that of `CC(O)=C(C#N)C(=O)Nc1cc(Br)ccc1Br`, 0.63. As for `C[C@@H]1O[C@@H](O[C@@H]2C=C3CC[C@@H]4[C@@H](CC[C@]5(C)[C@H](c6ccc(=O)oc6)CC[C@@]45O)[C@@]3(C)CC2)[C@H](O)[C@H](O)[C@H]1O`, the figure is -3.36; as for `CC[C@@H]1[C@@H](C)O[C@@](O)([C@@H](C)[C@H](O)[C@H](C)[C@H]2OC(=O)C=CC=C[C@@H](C)[C@@H]([C@@H](C)[C@@H](O)[C@H](C)[C@@]3(O)C[C@H](O[C@H]4C[C@H](O)[C@H](O)[C@H](C)O4)[C@H](CC)[C@@H](C)O3)OC(=O)C=CC=C[C@@H]2C)C[C@H]1O[C@H]1C[C@H](O)[C@H](O)[C@H](C)O1`, -1.57; as for `C[C@H]1CCCC=CC2C[C@H](O)C[C@@H]2[C@H](O)C=CC(=O)O1` (some centres not stated), -5.31.

For the molecule `C#C[C@]1(O)C=C[C@@H]2[C@@H]3CCC4=CC(=O)CC[C@@H]4[C@H]3CC[C@@]21CC`, the z-score is -1.42. In the case of `COc1cc2cc(c1Cl)N(C)C(=O)C[C@H](OC(=O)C(C)C)[C@]1(C)O[C@H]1[C@H](C)[C@@H]1C[C@@](O)(NC(=O)O1)[C@H](OC)C=CC=C(C)C2` it was -1.62; in that of `COC1=CC(C)=C[C@@H](C)[C@@H](O)[C@@H](C)CC(C)=CC=C[C@H](OC)[C@H]([C@@H](C)[C@@H](O)[C@H](C)[C@@]2(O)C[C@@H](O)[C@H](C)[C@@H](C(C)C)O2)OC1=O`, -3.22. In the case of `COc1cccc2c1[C@]13CCN(CC4CC4)[C@H](C2)[C@]1(OC)CCC(=O)C3` it was 0.213; in that of `CC(C)(O)C=CC(=O)[C@](C)(O)[C@H]1[C@H](O)C[C@]2(C)[C@@H]3CC=C4[C@@H](C=C(O)C(=O)C4(C)C)[C@]3(C)C(=O)C[C@@]12C`, -2.28.

The values above are taken from PubChem BioAssay (NCATS).
